In PubChem BioAssay AID488965 (Broad Institute, 2010):
The campaign covered roughly 340,000 compounds. About 210 (0.062%) were called active. No stated cut-off is given here; in the data, active means inhibition above about 30% (passing the limit was not always enough); inconclusive means no clear call, values can overlap the other calls. This excerpt belongs to a sample that is enriched for actives.

These compounds were tested on PvdQ acylase [Pseudomonas aeruginosa LESB58] (assay: P. aeruginosa PvdQ acylase inhibitors, primary screen, biochemical, fluorescence, plate reader and imaging, single point (AID 488965;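 further: 0% = vehicle neutral wells and 100% = reference inhibitor wells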)). Conditions: purified PvdQ acylase, at 10 µM, stronger effect = higher value.
For `COc1cc(OC)cc(-c2cc3ccc(F)cc3cn2)c1`, the inhibition was 8.09% (inactive). With `O=C(CNC(=O)OCc1ccccc1)NC1CCCCNC1=O` (configuration not stated) the inhibition was -2.51% (inactive). `Cc1nc2ccccc2c(=O)n1-c1ccc(F)c(NC(=O)c2cccs2)c1` was tested, and the inhibition was 4.62% (inactive). With `COc1ccccc1NS(=O)(=O)c1ccc(C)c(C(=O)NCC(c2ccco2)N(C)C)c1` (configuration not stated) the inhibition was -1.08% (inactive). `COc1cccc(C2=CC(=O)C[C@H](c3ccc(F)cc3)C2)c1OC` was tested, and the inhibition was -13.7% (inactive). With `Cc1cc(NC(=O)Nc2ccccc2[N+](=O)[O-])no1` the inhibition was 62.7% (active). With `CN1CCN(S(=O)(=O)c2ccc(Nc3ccc(F)cc3)nc2)CC1` the inhibition was 4.04% (inactive). `Cn1cccc1C(C#N)c1ccccc1C#N` (configuration not stated) was tested, and the inhibition was 56.5% (active). `CCC(C(=O)NC1CCCC1)N(C(=O)Cn1nnc(-c2ccc(C)o2)n1)c1ccc(OC)c(OC)c1` (configuration not stated) was tested, and the inhibition was -6.8% (inactive). In the case of `O=C(NCc1cccc(CNC(=O)Nc2cccc(O)c2)c1)Nc1cccc(O)c1`, the inhibition is reported as 8.11% (inactive). `COc1ccc(-c2nnc(-c3ccc4ccccc4c3)o2)cc1` was tested, and the inhibition was -12.7% (inactive). In the case of `O=C(NCc1cccc(Cl)c1)C1CCC(=O)N(C2CC2)C1` (configuration not stated), the inhibition is reported as 0.749% (inactive). `CC1CCN(c2ccc([N+](=O)[O-])cc2C(N)=O)CC1` was tested, and the inhibition was -4.82% (inactive). `CCOC(=O)N1CCC(Nc2c(NCCCN3CCN(CC)CC3)c(=O)c2=O)CC1` was tested, and the inhibition was -6.72% (inactive). For `CCc1ccc(NC(=O)CN2CCC(C(=O)c3ccc(OC)cc3)CC2)cc1`, the inhibition was -11.8% (inactive). `CCc1ccccc1S(=O)(=O)Cc1ccc(C(=O)NCCc2ccccc2)o1` was tested, and the inhibition was -14.5% (inactive). `COc1ccccc1NC(=O)C(C)OC(=O)CC1CCCC1` (configuration not stated) was tested, and the inhibition was -15.2% (inactive). `CSC1=N/C(=C\C=C\c2cccs2)C(=O)S1` was tested, and the inhibition was 93.4% (active). In the case of `CCC(C)(C)NC(=O)c1cc([N+](=O)[O-])ccc1N1CCCCC1`, the inhibition is reported as 38.9% (active). `Cc1ccc(-c2csc(N3CCN(c4cc5c(cc4Cl)nc(-c4ccncc4)n5CCOCCO)CC3)n2)cc1` was tested, and the inhibition was 2.95% (inactive). `COc1ccc(NC(=O)C2CCC(CNC(=O)[C@@H]3Cc4ccccc4CN3)CC2)cc1` (some centres not stated) was tested, and the inhibition was -2.14% (inactive). For `CN1CCN(Cc2c(C(=O)N3CCc4ccccc4C3)nc3ccc(Cl)cn23)CC1`, the inhibition was 9.88% (inactive). For `Cc1ccc(S(=O)(=O)N2CCCCC2)cc1C(=O)N(C)CC(=O)Nc1cccc(F)c1`, the inhibition was 2.44% (inactive). With `COc1ccc(S(=O)(=O)N(C)C[C@H]2Oc3ccc(NS(=O)(=O)c4cccs4)cc3CC(=O)N([C@H](C)CO)C[C@H]2C)cc1` the inhibition was 3.49% (inactive). With `N#Cc1cc([N+](=O)[O-])ccc1Oc1cccc(/C=N/NC(=O)c2ccc(Cl)cc2)c1` the inhibition was 65.3% (active). For `C[C@@]12C(=O)N(c3cccc(Br)c3)C(=O)N1[C@H](c1ccc(Cl)cc1)[C@@H]1C(=O)N(C3CCCCC3)C(=O)[C@@H]12`, the inhibition was -10.3% (inactive). With `CC(C(=O)Nc1ccccc1-c1ccccc1)N1CCOCC1` (configuration not stated) the inhibition was 4.97% (inactive). With `Cc1ccc(C(c2sc3nc(C)nn3c2O)N2CCN(c3ccc(F)cc3)CC2)cc1` (configuration not stated) the inhibition was -4.54% (inactive). For `CCOC(=O)C1(Cc2ccc(O)cc2)NC(c2ccccc2F)C2C(=O)N(C)C(=O)C21` (configuration not stated), the inhibition was -8.27% (inactive). `CCOc1cccc(OCCCOc2cccc3cccnc23)c1` was tested, and the inhibition was -17.7% (inactive). In the case of `COc1cccc(C2=CC(=O)C[C@H](c3ccc(OC)c(OC)c3)C2)c1`, the inhibition is reported as -0.585% (inactive). With `c1ccc2cc(CCCc3cc4ccccc4cn3)ncc2c1` the inhibition was 21.2% (inactive). With `CO[C@@H]1[C@@H](OC(N)=O)[C@@H](O)C(Oc2ccc3c(O)c(NC(=O)c4ccc(O)c(CC=C(C)C)c4)c(=O)oc3c2C)OC1(C)C` (some centres not stated) the inhibition was 3.42% (inactive). `CC(=O)Nc1ccc(C(=O)OCC(=O)Nc2ccc([N+](=O)[O-])cc2C(F)(F)F)cc1` was tested, and the inhibition was -15.1% (inactive). In the case of `CCn1c(SCC(=O)Nc2ccc(OC)c(OC)c2)nnc1-c1c[nH]c2ccccc12`, the inhibition is reported as -5.34% (inactive). In the case of `COc1ccc(N(CC(=O)NC2CCCCCCC2)S(=O)(=O)c2c(C)nn(C)c2C)cc1`, the inhibition is reported as -11.2% (inactive). In the case of `C=CCc1cccc2cc(C(=O)OCC)c(=O)oc12`, the inhibition is reported as 13.8% (inactive). `O=C1C=C(c2cccc(Br)c2)C[C@@H](c2ccc(F)cc2)C1` was tested, and the inhibition was 63.4% (active). For `Cc1ccc(NC(=O)CCOc2ccccc2)cc1S(=O)(=O)Nc1ccccc1Cl`, the inhibition was -5.34% (inactive). With `O=C1C=CC(=O)N1c1ccc(N2CCCCC2)cc1` the inhibition was -13.5% (inactive). For `CN1CCN(CC(O)COCc2ccc3c(c2)OCO3)CC1` (configuration not stated), the inhibition was 13.9% (inactive). In the case of `COc1ccc(CCNC(=O)COc2cc(C)cc3oc(=O)c(C)c(C)c23)cc1OC`, the inhibition is reported as -16.2% (inactive). With `O=C(Nc1ccc(F)cc1)c1cccnc1N1CCOCC1` the inhibition was -0.858% (inactive). In the case of `COc1ccc(OC)c(NC(=O)COC(=O)Cc2ccsc2)c1`, the inhibition is reported as 7.79% (inactive). `COc1cccc(NC(=O)c2ccccc2N(Cc2ccccc2)S(C)(=O)=O)c1` was tested, and the inhibition was -17.2% (inactive). In the case of `Cc1ccc(NC(=O)CC2C(=O)N(Cc3ccccc3)C(=S)N2NC(=O)c2cccc(F)c2)c(C)c1` (configuration not stated), the inhibition is reported as 5.2% (inactive). For `O=C(CCCN1C(=O)CSc2ncccc21)N1CCN(c2cccc(C(F)(F)F)c2)CC1`, the inhibition was -3.29% (inactive). In the case of `COc1ccc(C(=O)NC2CCN(C(=O)Nc3ccc(F)cc3)CC2)cc1`, the inhibition is reported as -6.33% (inactive). For `O=C(/C=C/c1ccccc1Cl)Nc1ccc(S(=O)(=O)Nc2ncccn2)cc1`, the inhibition was -4.75% (inactive). With `CCCCNC(=O)N1CCCC(N(C)CCc2ccc(OC)c(OC)c2)C1` (configuration not stated) the inhibition was -14.5% (inactive). For `Cc1ccc(N(CCC(=O)O)S(=O)(=O)c2cccc(C(F)(F)F)c2)cc1`, the inhibition was -8.9% (inactive). `Cc1c(NC(=S)NC(=O)CCc2ccccc2)c(=O)n(-c2ccccc2)n1C` was tested, and the inhibition was -12.9% (inactive). In the case of `Cc1ccc(S(=O)(=O)N[C@@H](Cc2ccccc2)C(=O)N2CCC(C(=O)N[C@H](C(=O)O)C(C)O)CC2)cc1` (some centres not stated), the inhibition is reported as -16.1% (inactive). With `O=C1C=C(c2cccc(Cl)c2)C[C@@H](c2ccc(F)cc2)C1` the inhibition was 37.3% (active). `CCCC(=O)N1CCN(c2nnc(-c3ccc(C)cc3)c3ccccc23)CC1` was tested, and the inhibition was -23.6% (inactive). With `Cc1ccc(S(=O)(=O)NCCSC(C)(C)C)cc1` the inhibition was 6.35% (inactive). `Cc1cc(C)cc(NC(=O)N(C)Cc2ccccc2)c1` was tested, and the inhibition was -16% (inactive). With `O=c1cc(Cl)c2ccccc2n1-c1ccccc1` the inhibition was -10.1% (inactive). In the case of `C/C(=N\NS(=O)(=O)c1cccc([N+](=O)[O-])c1)c1cc2ccccc2o1`, the inhibition is reported as 12.7% (inactive). With `CCCCNC1(C#N)CCN(Cc2ccccc2)CC1` the inhibition was -10.8% (inactive). In the case of `COc1ccc(-c2cc3ncccc3cn2)cc1`, the inhibition is reported as 48.1% (active). In the case of `COc1ccc(S(=O)(=O)NCC2CCCN(C(=O)c3occc3C)C2)cc1` (configuration not stated), the inhibition is reported as -11.7% (inactive). `CC(=O)c1ccccc1NC(=O)C1CC(=O)N(c2ccc3c(c2)OCCO3)C1` (configuration not stated) was tested, and the inhibition was 3.1% (inactive). With `Cc1ccc(C(=O)Nc2nnc(C3=COCCO3)o2)cc1C` the inhibition was -6.48% (inactive). In the case of `CC(CNC(=O)Cn1cnc2c(OCc3ccccc3)ncnc21)c1ccccc1` (configuration not stated), the inhibition is reported as -13.2% (inactive). With `COc1ccccc1C(=O)N(Cc1ccc(C)o1)C1CCS(=O)(=O)C1` (configuration not stated) the inhibition was -16.8% (inactive). In the case of `O=C(c1cccs1)C1C(c2ccc(Br)cc2)NC(=S)NC1(O)C(F)(F)F` (configuration not stated), the inhibition is reported as -1.76% (inactive). With `O=C(O)CCC(=O)Nc1ccc(OCC2CCCO2)cc1` (configuration not stated) the inhibition was -5.22% (inactive). `O=C(O)c1ccc(OCC2CCCO2)cc1` (configuration not stated) was tested, and the inhibition was -9.45% (inactive). In the case of `Cc1cccn2c(CN(C)C3CCCc4ccccc43)c(C(=O)N3CCOCC3)nc12` (configuration not stated), the inhibition is reported as -1.38% (inactive). For `CCCCCCNS(=O)(=O)c1ccccc1Br`, the inhibition was -11.4% (inactive). For `Cc1nnc(SCC(=O)N(C(C)C)C(C)C)nc1C`, the inhibition was -17% (inactive). `O=C(N/N=C/c1ccc(Cl)cc1)c1nc2ccc([N+](=O)[O-])cc2c(=O)[nH]1` was tested, and the inhibition was -8.55% (inactive). In the case of `CC1Cc2ccccc2N1S(=O)(=O)c1ccc(Cl)nc1` (configuration not stated), the inhibition is reported as 24.3% (inactive). For `NS(=O)(=O)c1ccc(CCNC(=O)CN2C(=O)c3ccccc3S2(=O)=O)cc1`, the inhibition was 0.254% (inactive). In the case of `CCCC1CC(C)(C(=O)Cn2[nH]c(=O)ccc2=O)OC1=O` (configuration not stated), the inhibition is reported as -24.8% (inactive). `O=C1C=C(c2cccc(Cl)c2O)C[C@@H](c2ccc(F)cc2)C1` was tested, and the inhibition was -5.55% (inactive). With `COc1ccc(C(O)(C2CCCCC2)C(CN2CCCC2)c2ccccc2)cc1` (configuration not stated) the inhibition was -13.6% (inactive). In the case of `CCC1([N+](=O)[O-])COC(c2ccc(C)cc2)OC1` (configuration not stated), the inhibition is reported as -3.75% (inactive). In the case of `COc1cc(CNC2CCCCC2)c(Br)cc1OC1CCCC1`, the inhibition is reported as -10.3% (inactive). For `CO/N=C/c1cn(-c2ccc(Cl)cc2)nn1`, the inhibition was 49% (active). `O=C1CC(C(=O)O)NC(=S)N1` (configuration not stated) was tested, and the inhibition was -11% (inactive). In the case of `CC(NC(=S)NNS(=O)(=O)c1ccc(C(C)(C)C)cc1)c1ccccc1` (configuration not stated), the inhibition is reported as -8.37% (inactive). `O=C1CN(C(=O)COC(=O)/C=C/c2ccc(F)cc2)c2ccccc2N1` was tested, and the inhibition was -0.579% (inactive). In the case of `COc1ccc(N(CC(=O)NCC2CCCO2)C(=O)CCC(=O)Nc2nccs2)c(OC)c1` (configuration not stated), the inhibition is reported as 0.881% (inactive). In the case of `COc1ccc(-c2ocnc2C(=O)Nc2ccc3c(c2)CCC3)cc1`, the inhibition is reported as 0.782% (inactive). `CCCCNC(=O)C1(c2ccc(OC)cc2)CCOCC1` was tested, and the inhibition was -4.05% (inactive). `O=C(Nc1c2c(nn1-c1ccc(F)cc1)CS(=O)C2)C12CC3CC(CC(C3)C1)C2` (configuration not stated) was tested, and the inhibition was -15.9% (inactive). In the case of `CCOC(=O)C1CCN(C(=O)COc2cccc3ccccc23)CC1`, the inhibition is reported as -22% (inactive). `CN1C(C(=O)NCC2CC2)CC2Cn3c(nc4ccccc43)C21` (configuration not stated) was tested, and the inhibition was -7.73% (inactive). With `O=C(NCc1cccnc1)c1cnc2ccccc2n1` the inhibition was -7.28% (inactive). In the case of `Cc1ccc(N(C(=O)Cc2cccs2)C2C=CS(=O)(=O)C2)cc1Cl` (configuration not stated), the inhibition is reported as -5.8% (inactive).
